Assay outcomes deposited in PubChem by National Center for Advancing Translational Sciences (NCATS).
D3 ag: activates the human D3 dopamine receptor. P35462. D3R DiscoveRx beta-arrestin cells, luminescence, 90 min. max activation, %. 410,000 compounds, 0.58% hits. AID 652048; in the data active = max activation above about 30%
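Agonist-mode cell screen: cells plated at 1500/well and incubated overnight at 37 °C, then exposed to library compounds for 90 min at 37 °C. Detection reagent was added for 30–60 min at room temperature, and luminescence was read.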
LDHA block: LDHA (human) enzyme inhibition; purified LDHA, NADH/diaphorase-resazurin fluorescence; stronger effect = lower value; activity change, % (values are at about 110 or 230 µM); 480,000 compounds, 0.15% hits; in the data active = activity change below about -30%; inconclusive = mostly about -25% to -30%
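Resorufin fluorescence (ex540/em590), read at 0 and 20 min after diaphorase/resazurin addition, reports the NADH left after a 5 min room-temperature reaction of 2 nM human LDH5 with 0.06 mM NADH and 0.2 mM pyruvate.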
Akt phos inh: Akt phosphorylation inhibition. AID 651550. Neuro2A IGF-stimulated pAkt S473 HTRF, 20 min; stronger effect = lower value. 360,000 compounds, 0.32% hits. activity change, % for hits at 50 µM; in the data active = activity change below about -80%; inconclusive = mostly about -51% to -80%
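Neuro2A cells in DMEM with 0.5% FBS, overnight at 37 deg C, given compound at single 50 µM final, then IGF (6 nM final) for 20 min at 37 deg C. Lysed; phospho-Akt Ser473 by HTRF after 24 h, 665/615 ratio.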
RGS4 inh: inhibitors of human regulator of G protein signaling 4 | Potency, µM (highest dose often 114 µM), usual class: inhibitors | P49798 | 390,000 compounds, 0.039% hits | Transcreener GDP fluorescence polarization, RGS4-accelerated GTP hydrolysis; active = well fitted inhibition curve with a large enough effect; inconclusive = small, poorly fitted or top-dose-only effect; inactive = no such curve, though single readings can be large or run the other way; note: nearly all actives have a fitted effect of over 75% in size
Target sequence (P49798 whole entry, looked up): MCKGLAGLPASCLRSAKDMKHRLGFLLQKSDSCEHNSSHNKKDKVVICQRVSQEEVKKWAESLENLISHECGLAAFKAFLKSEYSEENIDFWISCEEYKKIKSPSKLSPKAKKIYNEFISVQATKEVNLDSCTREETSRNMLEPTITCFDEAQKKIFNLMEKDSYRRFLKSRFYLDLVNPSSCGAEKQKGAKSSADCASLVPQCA
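MLSMR compounds (23 nl, pin-transferred) preincubated 10 min at room temperature with a 500nM (2x) first reagent, then RGS4 at 900nM (2x) plus Transcreener GDP mix added; fluorescence polarization (620/688 nm) read before and after 90 min at 30 °C.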
PI4K2A block: inhibitors of human PI4K2A. Q9BTU6. purified PI4K2A, ADP-Glo luminescence, 1 h; stronger effect = lower value. activity change, negative = inhibition, % at 76.9 µM. 420,000 compounds, 0.13% hits. AID 1346378; in the data active = activity change below about -50%; inconclusive = mostly about -30% to -49%
Target sequence (Q9BTU6 whole entry, looked up): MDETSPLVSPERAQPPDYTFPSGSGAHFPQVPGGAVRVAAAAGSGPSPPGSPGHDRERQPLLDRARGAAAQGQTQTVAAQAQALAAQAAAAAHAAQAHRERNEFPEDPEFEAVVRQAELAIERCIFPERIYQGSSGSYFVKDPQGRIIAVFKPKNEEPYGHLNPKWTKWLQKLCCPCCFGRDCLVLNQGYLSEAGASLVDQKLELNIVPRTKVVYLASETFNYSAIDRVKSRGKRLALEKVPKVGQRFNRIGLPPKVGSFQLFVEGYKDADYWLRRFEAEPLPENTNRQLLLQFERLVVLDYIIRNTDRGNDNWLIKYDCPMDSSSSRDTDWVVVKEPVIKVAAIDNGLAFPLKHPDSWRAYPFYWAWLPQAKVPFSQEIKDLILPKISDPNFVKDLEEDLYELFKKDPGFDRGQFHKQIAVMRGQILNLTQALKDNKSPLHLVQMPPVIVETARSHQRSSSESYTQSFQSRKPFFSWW
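In this quantitative HTS, ADP production by PI4K2A was quantified luminescently after 1 h at ambient temperature; 100 microM adenosine served as plate-quality control.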
D3 antag: D3 dopamine receptor (human) antagonism; P35462; D3R cells, DiscoveRx beta-arrestin luminescence, antagonist mode; stronger effect = lower value; max response, negative = inhibition, %; 360,000 compounds, 2.5% hits; AID 652054; in the data active = max response below about -50%; inconclusive = no clear call, values can overlap the other calls
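Cells expressing the human receptor were seeded at 1500 cells/well, incubated overnight at 37 degrees C in 5% CO2, then exposed to library compounds with dopamine controls for 90 minutes at 37 degrees C before luminescent detection.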
Numbers stand for hits; 0 = inactive; ? = inconclusive; - = no result given; [ ] = remark or other dose. Most compounds without a hit are left out; they make up all but 2.8% or so of the library.

SMILES	D3 ag	LDHA block	Akt phos inh	RGS4 inh	PI4K2A block	D3 antag
O=C1CC(c2ccccc2)c2ncn(-c3cc(F)ccc3F)c2N1 (configuration not stated)	-	0	-	-	-	-
O=C(Nc1ccc(Nc2ccccc2)cc1)c1ccc(Cl)cc1[N+](=O)[O-]	0	0	0	0	0	-66
CCOC(=O)N1CCN(C(=O)CNC(=O)c2nn(-c3ccc(OC)c(OC)c3)c(=O)c3ccccc23)CC1	54	0	0	0	0	0
O=C(Cn1cc(C(=O)c2ccccc2)c2ccccc21)NCc1ccccc1	-	-35.4	-	-	-	-
O=C1NC(=S)S/C1=C\c1cc(Cl)ccc1Cl	0	-31.0	0	?	0	0
C=C(C)COc1ccc(-c2[nH]ncc2Oc2ccccc2OCC)c(O)c1	0	0	0	0	0	?
CC(C)CCNC(=O)c1ccc(-c2ccccc2)s1	-	0	-	-	-	-
CCCCNC(=O)c1onc(CSc2ccccc2)c1C(=O)NCCCC	42.0	0	0	0	0	0
Cc1nc2cc(NC(C)C(=O)Nc3ccccc3C)ccc2o1 (configuration not stated)	-	0	-	-	-	-
O=C(Nc1ccc2ccccc2c1)N1CCCN(CCOc2ccccc2)CC1	0	0	0	0	0	-77.8
CN(C)S(=O)(=O)c1ccc(-c2csc(N/N=C/c3ccco3)n2)cc1	0	0	0	0	0	0
Cc1ccc(NC(=O)C[n+]2ccccc2)cc1[N+](=O)[O-]	0	0	0	0	0	-59.4
Cn1c(C(=O)NCCCN2CCN(c3ccc(F)cc3)CC2)cc2c(=O)n(C)c3ccccc3c21	0	0	0	0	0	-84
Brc1ccc(Oc2nc(-c3ccccc3)cs2)cc1	-	0	-	-	-	-
N#Cc1cn(C2CC2)c(=O)n(Cc2coc(-c3ccc(Cl)cc3)n2)c1=O	-	0	-	-	-	-
COc1cccc(C(NC(C)=O)c2nc(-c3cccc4cccnc34)cs2)c1 (configuration not stated)	57	0	0	-	0	0
C=CCc1cc(Cl)ccc1OCCCNC(C)C	0	0	0	0	0	?
Cc1csc(SCC(=O)NC2CCS(=O)(=O)C2)n1 (configuration not stated)	30	0	0	0	0	0
Cc1ccc(C(=O)OCCN(C)Cc2ccccc2)cc1	0	0	0	0	0	0
CCCCCCCCCC(=O)OCC(CO)OC(=O)CCCCCCCCC (configuration not stated)	-	-	-	27µM	-	-
Cc1cc(C)n(-c2cc(NC3CCCCCC3)ncn2)n1	-	0	-	-	-	-
CCOC(=O)N1CCN(c2cc(C(=O)O)c3cc(NC(=O)C(C)C)ccc3n2)CC1	-	0	-	-	-	-
CS(=O)(=O)Nc1ccc(-c2csc(N3CCCCC3)n2)cc1	-	0	-	-	-	-
Cc1cccc(N2CCN(C(=O)C3CCCN(S(=O)(=O)c4c(C)noc4C)C3)CC2)c1C (configuration not stated)	67	0	0	0	0	0
c1csc(-c2csc3ncnc(NCCCN4CCOCC4)c23)c1	0	0	-	0	0	-56
SMILES	D3 ag	LDHA block	Akt phos inh	RGS4 inh	PI4K2A block	D3 antag
CCCCC(c1nnnn1C1CCCC1)N1CCN(C2CCCCC2)CC1 (configuration not stated)	0	0	0	0	0	-60.0
COc1ccccc1OCCCCCCN1CCOCC1	0	?	0	0	0	0
Cc1ccc(CNc2ccc(N3CCCC3)cc2)cc1	-	0	-	-	-	-
O=C(N/N=C/c1ccco1)c1ccn[nH]1	0	0	0	0	-76	0
O=c1[nH]c2ccc(Cl)cc2c(-c2ccccc2)c1CN1CCOCC1	0	0	0	0	0	-58
COc1cc(S(=O)(=O)N2CCOCC2)ccc1NC(=O)COC(=O)c1cc(OC)c(OC)c(OC)c1	0	0	0	0	0	0
O=C(NCCN1CCN(c2ccccc2F)CC1)c1ccc2nc3ccccc3c(=O)n2c1	0	0	0	0	0	-58
CC(=O)Nc1ccc(-c2csc(NC(=O)c3nn(C(C)C)c(=O)c4ccccc34)n2)cc1	-	0	-	-	-	-
Cc1ccc(OCCCCN2CCC(C)CC2)c(Br)c1	0	0	0	0	0	-95.6
COc1ccc(-n2nc(C(=O)c3cccs3)cc(-c3nc4ccccc4[nH]3)c2=N)cc1	0	0	0	0	0	-56
COc1ccccc1C(c1nnnn1Cc1ccccc1)N1CCN(c2nc3ccccc3s2)CC1 (configuration not stated)	0	0	0	0	0	0
Cc1ccc(NC(=S)N/N=C/c2c(Cl)cccc2Cl)c(C)c1	0	0	0	0	0	-59.6
COc1cccc2c1[C@@H]1CN(CCCCn3c(=O)[nH]c4c(sc5ncc(-c6ccccc6)nc54)c3=O)C[C@@H]1CO2	0	0	0	?	0	-99
Cc1cccc(N=c2oc3cc(O)ccc3cc2C(N)=O)c1	0	0	0	0[11.4 µM]	0	0
Cc1cc2oc(=O)cc(CN3CCc4cc(S(N)(=O)=O)ccc43)c2cc1C	-	0	-	-	-	-
COc1ccc(C(=O)N/N=C/c2sc3ccccc3c2O)cc1	0	0	0	0	0	-51.2
COc1ccc(/C=C/C(=O)Nc2nc(-c3cccs3)ns2)cc1OC	36	0	-	0	0	-
Cc1ccc(Nc2nc(=O)c3cccnc3s2)cc1	0	0	0	0	0	-102
Oc1c(Br)cc(Br)cc1C=NCc1ccc(F)cc1	0	0	0	0	0	-66.5
CCCC(=O)Nc1cccc(NC(=O)c2ccc(C)c(C)c2)c1	-	0	-	-	-	-
COc1ccc2nc(Nc3nc(CSc4nnnn4-c4ccccc4)cc(=O)[nH]3)nc(C)c2c1	0	0	-120%	0	0	-59
O=C(Nc1ccc2c(c1)OCCO2)C(CCc1ccccc1)N(Cc1ccccc1)Cc1ccccc1 (configuration not stated)	0	0	0	-	0	0
Cc1ccnc(NC(=O)c2cc(-c3ccc(C)o3)nc3ccccc23)c1	-	0	-	-	-	-
CCOC(=O)N1CCN(C/C(C)=C/c2ccccc2)CC1	0	?	-	0	0	?
O=S(=O)(Nc1c(S(=O)(=O)c2ccccc2)c2nc3ccccc3nc2n1C1CCCCC1)c1ccccc1	0	0	0	?	?	-69.6
SMILES	D3 ag	LDHA block	Akt phos inh	RGS4 inh	PI4K2A block	D3 antag
O=C(c1ccc2c(c1)CCC2)N1CCN(Cc2ccccc2)CC1	0	0	0	-	0	-61.1
CSc1ccc(/C=C/c2ccc3cccc(O)c3n2)cc1	0	0	0	0	0	-58.2
COc1ccc(CCN2C(=O)C3C4C=CC(C3C2=O)C2C(=O)N(CCc3ccc(OC)c(OC)c3)C(=O)C42)cc1OC (configuration not stated)	31	0	0	0	0	0
CCOc1ccccc1N1CCN(Cc2cccc(OC)c2O)CC1	0	0	0	0	0	-93
COCCNC(=S)NC1CC2CCCC(C1)N2Cc1cccs1 (configuration not stated)	0	0	0	0	0	?
COc1cc(CNC(C)C)cc(OC)c1	-	0	-	-	-	-
N#CCCn1cc(C(=O)N2CCOCC2)c(-c2cccc(Cl)c2)n1	-	0	-	-	-	-
COc1ccc(NCc2nc3ccccc3n2CCOc2ccc(C)cc2)cc1	0	0	0	0	0	-51.9
